# Screening data: PubChem BioAssay, The Scripps Research Institute Molecular Screening Center
# PAFAH1B3 FP inh = PAFAH1B3 enzyme inhibitors, primary screen, biochemical, fluorescence polarization, human; recombinant PAFAH1B3, FP-rhodamine probe; inhibition, % at 3.39 µM; hit rate 0.28% among 340,000; AID 492972, 2010;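 active = inhibition above the screen-wide average of all tested compounds plus 3 SD, cut at about 25% in these data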;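 note: 0% = enzyme with DMSO only and 100% = wells lacking PAFAH1B3 protein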
# PAFAH2 FP inh = PAFAH2 enzyme inhibitors, primary screen, biochemical, fluorescence polarization, human. Platelet-activating factor acetylhydrolase 2, cytoplasmic (Homo sapiens), Q99487. recombinant PAFAH2, FP-rhodamine activity probe. inhibition, % at 3.39 µM. hit rate 0.99% among 340,000;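 active = inhibition above the mean over all tested compounds plus 3 SD, cut at about 30% in these data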;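 note: inhibitors block probe labeling of enzyme so polarization drops; 0% = enzyme with DMSO and 100% = wells lacking PAFAH2 protein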
# PME-1 inh = PME-1 inhibitors via competitive probe labeling, primary screen, biochemical, fluorescence polarization, FP-Rh probe, HTS. inhibition, % at 5.9 µM. Protein phosphatase methylesterase 1 (Homo sapiens), Q9Y570. hit rate 0.53% among 320,000. AID 2130, 2009. recombinant PME-1;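 active = inhibition above the campaign mean of all compounds plus 3 SD, cut at about 26% in these data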;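 note: competitive labeling of PME-1 active site by serine hydrolase directed probe; 0% = PME-1 with DMSO and 100% = wells lacking PME-1 enzyme; inhibitors block probe labeling so polarization falls and inhibition rises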
# Target sequence (Q9Y570 whole entry, looked up): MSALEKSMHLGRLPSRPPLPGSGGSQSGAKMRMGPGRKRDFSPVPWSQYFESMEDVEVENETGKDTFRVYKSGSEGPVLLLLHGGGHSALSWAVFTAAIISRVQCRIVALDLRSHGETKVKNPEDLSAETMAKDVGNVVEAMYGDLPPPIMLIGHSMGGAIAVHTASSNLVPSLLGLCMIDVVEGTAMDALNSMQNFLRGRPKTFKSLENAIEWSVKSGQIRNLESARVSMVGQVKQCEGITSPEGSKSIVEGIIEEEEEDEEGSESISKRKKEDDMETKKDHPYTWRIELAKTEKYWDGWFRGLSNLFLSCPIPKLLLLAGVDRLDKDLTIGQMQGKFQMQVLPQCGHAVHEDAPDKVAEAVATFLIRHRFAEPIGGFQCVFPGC
# PAFAH1B2 inh = PAFAH1B2 enzyme inhibitors, primary screen, biochemical, fluorescence polarization, human; inhibition, % at 3.39 µM; hit rate 1.2% among 340,000; AID 492953, 2010; recombinant PAFAH1B2, FP-rhodamine activity probe; Platelet-activating factor acetylhydrolase IB subunit alpha2 (Homo sapiens), P68402;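 active = inhibition above the mean of all tested compounds plus 3 SD, cut at about 24% in these data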;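 note: 0% = enzyme with DMSO and 100% = wells lacking PAFAH1B2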
# Target sequence (P68402 whole entry, looked up): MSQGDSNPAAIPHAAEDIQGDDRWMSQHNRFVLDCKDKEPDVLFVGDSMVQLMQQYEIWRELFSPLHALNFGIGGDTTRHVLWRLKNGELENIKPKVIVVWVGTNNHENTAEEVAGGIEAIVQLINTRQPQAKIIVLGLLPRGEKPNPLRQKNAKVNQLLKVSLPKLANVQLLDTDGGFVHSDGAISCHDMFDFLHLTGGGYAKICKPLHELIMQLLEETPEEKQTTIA
# pPAFAH FP inh = pPAFAH enzyme inhibitors, primary screen, biochemical, fluorescence polarization, human | inhibition, % at 3.39 µM | hit rate 1.5% among 330,000 | recombinant pPAFAH, FP-rhodamine probe fluorescence polarization | Platelet-activating factor acetylhydrolase (Homo sapiens), Q13093;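 active = inhibition above the mean inhibition across the screen plus 3 SD, cut at about 25% in these data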;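 note: inhibitors block binding of the rhodamine activity-based probe so polarization drops; 0% = enzyme with DMSO and 100% = wells lacking pPAFAH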
# Fam108B inh = mouse Fam108B serine hydrolase inhibitors, primary screen, counter-screen for RBBP9 inhibitor project, biochemical, fluorescence polarization; hit rate 0.33% among 300,000; recombinant Fam108B, FP-Rh probe fluorescence polarization; inhibition, % at 9.51 µM;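 active = inhibition above the screen mean inhibition plus 3 SD, computed separately per campaign, cut at about 18% in these data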;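 note: inhibitors lower polarization as less probe binds the enzyme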
# The depositor's hits bear a star; . = no result given. Rows were chosen to be rich in hits. Some 2.9% of all compounds tested hit in one or more screens of this group.
SMILES,PAFAH1B3 FP inh,PAFAH2 FP inh,PME-1 inh,PAFAH1B2 inh,pPAFAH FP inh,Fam108B inh
O=C(O)c1cccc(COc2ccc3c(c2)CCC3)c1,4,-3,6,48*,3,5
CC1CCCCC1NS(=O)(=O)c1ccc(S(=O)(=O)N2CCCC2)cc1 (stereo not given),3,2,1,14,26*,1
COc1cccc(/C=N/N2CCN(c3ccc(Cl)cc3)CC2)c1OC,5,0,-6,33*,5,-9
Cc1ccc(S(=O)(=O)Nc2ccc(Nc3ccccc3)cc2)cc1,13,3,8,12,29*,7
Cc1ccc(-n2cccc2C(=O)NS(=O)(=O)c2ccc(C)cc2)cc1,0,-4,10,28*,1,-1
COc1ccc2[nH]c(C(=O)O)c(NS(=O)(=O)c3ccc(F)cc3)c2c1,8,5,4,27*,4,4
COc1ccccc1C(=O)Nc1cccc2nc(C)ccc12,-5,2,-2,4,1,1
NC1=NC(=O)/C(=C/c2cn(CCC(=O)O)nc2-c2ccc(F)cc2)S1,8,4,-3,48*,0,0
CCCCNC(=O)c1cccc(S(=O)(=O)N2CC3(C)CC2CC(C)(C)C3)c1 (stereo not given),1,8,0,36*,2,.
CCOC(=O)C(NC(=O)Nc1ccc(Cl)cn1)(Oc1ccc(F)cc1)C(F)(F)F (stereo not given),12,-6,-8,1,-3,0
Cc1n[nH]c(C)c1N1C(=O)c2cccc3cc(Br)cc(c23)C1=O,8,1,15,2,1,1
CC(C)NC(=O)N(C)C[C@H]1Oc2ccc(NC(=O)c3ccncc3)cc2C(=O)N([C@H](C)CO)C[C@@H]1C,-7,8,.,2,-4,.
O=[N+]([O-])c1cc(Br)c(O)c(C=Nc2ccc(N3CCOCC3)cc2)c1,0,-1,-2,5,34*,6
CC(NC(=O)c1ccc([N+](=O)[O-])o1)C12CC3CC(CC(C3)C1)C2 (stereo not given),11,16,-3,39*,0,-4
FC(F)(F)c1cccc(NC(=S)NNC(=S)NCc2ccccc2)c1,16,14,11,19,48*,14
CCN(CC)C(=O)[C@H]1C[C@H](CC(=O)NC/C=C(\C)CCC=C(C)C)C(=O)N2CCc3c([nH]c4cc(-c5ccco5)ccc34)[C@]12C,3,7,.,6,33*,.
O=C(Cc1nc2ccccc2[nH]1)c1cccc([N+](=O)[O-])c1,20,9,1,5,0,12
CCOC(=O)c1c(N)sc2c1CCSC2,3,-4,1,-3,13,-5
COc1ccc([C@H]2CC(=O)C=C(c3cccc(OC(F)(F)F)c3)C2)cc1,-3,-4,-3,6,4,.
CCOc1ccc(C(=O)NNC(=O)CN2C(=O)NC3(CCCC3)C2=O)cc1,3,-5,1,4,1,.
CCc1ccc(-c2nc(SCC(=O)N(C)C3CCS(=O)(=O)C3)n[nH]2)cc1 (stereo not given),8,-7,1,4,5,3
Cc1ccc(C)c(NC(=O)COC(=O)c2cccc(S(=O)(=O)N3CCCCC3)c2)c1,-2,7,-2,4,10,2
Cn1c2cc(C#N)sc2c2cnn(Cc3ccc(F)cc3)c(=O)c21,4,-1,.,-1,-2,.
O=C(Cc1ccc(Cl)cc1)N1CCC2(CC1)NCCc1[nH]cnc12,-1,-5,5,9,1,-1
CCN(c1ccccc1)S(=O)(=O)c1ccc(Cl)c(NC(=O)CN2CCCCCC2)c1,5,4,-2,2,6,3
SMILES,PAFAH1B3 FP inh,PAFAH2 FP inh,PME-1 inh,PAFAH1B2 inh,pPAFAH FP inh,Fam108B inh
O=c1cc(O)nc(SCc2ccc(Cl)cc2)[nH]1,11,-2,-5,56*,16,-1
O=C(Nc1ccc(-c2n[nH]c(=S)o2)cc1)c1ccccc1Br,5,2,7,3,6,-5
COC(=O)[C@]1(Cc2ccccc2)N[C@H](CN(C)C(C)=O)[C@@H]2C(=O)N(Cc3ccccc3)C(=O)[C@@H]21,9,4,.,5,-6,.
O=C(C[C@@H]1C/C=C\CCC(=O)O[C@H](c2ccccc2)CNC1=O)N[C@H](CO)Cc1ccccc1,-4,-9,.,0,-3,.
COc1ccc2c(-c3ccccc3)cc(SCC(N)=O)nc2c1,-6,-5,-8,-3,33*,-9
CCCN(CCC)C(=O)C1CCN(c2ccc(S(=O)(=O)N3CCOCC3)cc2[N+](=O)[O-])CC1,-1,0,2,9,4,-2
N#Cc1c(SCC(=O)Nc2ccc(Cl)cc2Cl)sc2c(O)cc(=O)[nH]c12,8,10,-11,1,30*,-3
CCN(CC)S(=O)(=O)c1cccc(NC(=O)COC(=O)c2cncc(Br)c2)c1,4,-2,.,0,8,.
CCC(C)c1ccc(C(C)NC(=S)NCc2ccc(F)cc2)cc1 (stereo not given),-5,-2,-14,24*,-1,-20
O=c1ccc2ccc(Oc3ccc([N+](=O)[O-])cc3[N+](=O)[O-])cc2o1,.,.,42*,.,10,2
Fc1ccc(-n2cc(-c3ccccc3)c3c(=S)nc[nH]c32)cc1,2,0,7,1,30*,-3
CCOC(=O)c1c(N)sc2c1CCC(CC)C2 (stereo not given),-1,5,0,3,26*,5
C=CCN1C(=O)C(Cc2ccc(OC)cc2)S/C1=N/N=C/c1ccco1 (stereo not given),0,-4,-4,0,28*,2
Cc1ccc(C(=O)NNC(=O)c2ccoc2C)s1,6,6,.,2,.,.
COc1ccc(OCC(=O)Nc2ccc(N3CCN(Cc4ccccc4F)CC3)cc2)cc1,7,8,-3,2,3,-2
CC1Cc2cc(S(=O)(=O)NCCC(=O)N(C)Cc3ccccc3)ccc2N1C(=O)C1CC1 (stereo not given),4,6,10,1,2,-1
COc1ccc(C2OC34CCCCC3C(C#N)(C#N)C2(C#N)C(=N)O4)cc1 (stereo not given),50*,61*,12,46*,16,7
CC1CCN(S(=O)(=O)c2ccc(NC(=O)c3ccco3)cc2)CC1,9,-11,1,27*,-5,1
